The record followed here is PubChem BioAssay (NCATS).

Inconclusive results are not listed. Activity calls are given as the source filed them. Unless noted, calls follow the shape of the dose curve; as a rule, active = well fitted curve in the direction sought with a large enough effect; inconclusive = small, poorly fitted or top-dose-only effect, or another doubt; inactive = no such curve, though single readings can be large; an effect the other way counts as inactive or inconclusive.

Assay [1] deals with Cytochrome P450 3A4 (Homo sapiens) (UniProt P08684). The experiment in a line: qHTS Assay for Activators of Cytochrome P450 3A4 (AID 885). Also: nearly all actives have a fitted effect of over 65% in size. Summed up: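 CYP3A4 activity: Luciferin-PPXE O-dealkylation, 25uM substrate, 200mM KPO4, RT throughout. Read-out is luciferase luminescence; higher values reflect activation.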
Chain of Cytochrome P450 3A4 (Homo sapiens) (P08684 whole entry, looked up): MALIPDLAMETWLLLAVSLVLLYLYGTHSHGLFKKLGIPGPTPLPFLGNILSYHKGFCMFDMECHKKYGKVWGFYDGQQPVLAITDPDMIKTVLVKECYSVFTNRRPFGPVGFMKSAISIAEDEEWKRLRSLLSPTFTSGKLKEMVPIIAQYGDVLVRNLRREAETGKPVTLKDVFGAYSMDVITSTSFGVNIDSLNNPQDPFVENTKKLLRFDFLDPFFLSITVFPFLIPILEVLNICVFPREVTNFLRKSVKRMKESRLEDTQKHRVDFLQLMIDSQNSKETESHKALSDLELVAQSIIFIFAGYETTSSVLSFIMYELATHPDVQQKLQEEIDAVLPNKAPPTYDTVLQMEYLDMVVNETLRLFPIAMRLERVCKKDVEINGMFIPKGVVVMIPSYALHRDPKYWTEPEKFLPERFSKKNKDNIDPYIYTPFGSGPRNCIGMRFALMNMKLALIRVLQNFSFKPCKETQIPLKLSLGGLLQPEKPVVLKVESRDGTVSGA
(In general: qHTS replaces the single test concentration by a dilution series.)

A short description of assay [2]: Confirmation and Secondary Assay for Modulators of Hemoglobin Beta Chain Splicing at IVS2 654 locus (AID 910).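 Also: HeLa cells stably carrying EGFP split by mutant beta-globin IVS2-654 intron; per-well total GFP intensity by laser scanning cytometry after 2-day treatment; % of control where 0% means no effect.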 Summed up:
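Readout: per-well total peak green fluorescence (488 nm ex, 500–520 nm em) from objects 5–250 µm, reflecting correct splicing of an EGFP-654 reporter. Compounds were applied for 2 days at 37 °C to overnight-plated HeLa EGFP-654 cells; controls were DMSO and 500 nM IVS2-654 PNA.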

A short description of assay [3]: Confirmation and Secondary Assay for Modulators of Hemoglobin Beta Chain Splicing at IVS2 705 locus (AID 930).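 Also: HeLa cells stably expressing the EGFP-705 splicing reporter; GFP fluorescence per well restored by corrected splicing of the IVS2-705 intron in EGFP; % of control where 0% means no effect.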 The method in brief:
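Per-well GFP, captured at 1 x 8 µm resolution with 488 nm excitation, served as the read-out for HeLa EGFP-705 cells incubated 2 days with test compound versus DMSO.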

Assay [4] can be described thus: qHTS Assay for Lipid Storage Modulators (AID 1519; calls by dose curve). Conditions: Drosophila S3 cells, BODIPY lipid droplet/cell ratio, laser cytometry, cells loaded with oleic acid. The method in brief: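 Cells seeded at 5,000 per well were treated with compounds over a concentration series and loaded with oleic acid (400 uM, as added). Lipid droplet fluorescence (488 nm excitation, 500-530 nm channel) was read by laser-scanning cytometry and normalized to 20 uM Triacsin C.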

Assay [5] addresses Ubiquitin carboxyl-terminal hydrolase 1 (Homo sapiens) (UniProt O94782). The experiment in a line: Inhibitors of USP1/UAF1: Pilot qHTS (AID 504865). Also: potency is read from the fitted curve at half-maximal effect; nearly all actives have a fitted effect of over 35% in size. The method in brief: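 Deubiquitinase activity followed as kinetic rhodamine fluorescence release from 150 nM Ub-Rho. 1 nM USP1/UAF1 with compound, after 15 min room-temperature preincubation, in HEPES pH 7.8 buffer containing TCEP, EDTA, BSA and Tween-20.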

Assay [6] in a line: AP1 Signaling Pathway (AID 357; active = well fitted curve in either direction with a large enough effect, not every such curve was filed as active;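 also: ME-180 reporter cells stimulated with EGF at its EC50 level; % is scaled to controls: 0 for no effect and ±100 for the full control effect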). The method in brief:
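A ratiometric CCF4 readout (405 nm excitation; 460 and 530 nm emission) quantified AP-1-driven beta-lactamase in ME-180 cells after 5 h with compound and EC50 EGF; AC50 values were derived for activators and inhibitors.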

The target in assay [7] is Glucocorticoid receptor (Homo sapiens) (UniProt P04150). The experiment in a line: GR-EFC Redistribution (AID 451; calls by dose curve; also: potency is read from the fitted curve at half-maximal effect). As to conditions: CHO-K1 GR-EFC translocation, beta-gal luminescence, 2 h. Summed up: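 Translocation of GR-ED fusion to nuclear EA restores b-gal, read by luminescence after 1 h room-temperature detection. Engineered CHO-K1 biosensor cells, 1,000/well, exposed 2 h at 37 C to titrations up to 46 uM final.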
Chain of Glucocorticoid receptor (Homo sapiens) (P04150 whole entry, looked up, the tested form may be a part): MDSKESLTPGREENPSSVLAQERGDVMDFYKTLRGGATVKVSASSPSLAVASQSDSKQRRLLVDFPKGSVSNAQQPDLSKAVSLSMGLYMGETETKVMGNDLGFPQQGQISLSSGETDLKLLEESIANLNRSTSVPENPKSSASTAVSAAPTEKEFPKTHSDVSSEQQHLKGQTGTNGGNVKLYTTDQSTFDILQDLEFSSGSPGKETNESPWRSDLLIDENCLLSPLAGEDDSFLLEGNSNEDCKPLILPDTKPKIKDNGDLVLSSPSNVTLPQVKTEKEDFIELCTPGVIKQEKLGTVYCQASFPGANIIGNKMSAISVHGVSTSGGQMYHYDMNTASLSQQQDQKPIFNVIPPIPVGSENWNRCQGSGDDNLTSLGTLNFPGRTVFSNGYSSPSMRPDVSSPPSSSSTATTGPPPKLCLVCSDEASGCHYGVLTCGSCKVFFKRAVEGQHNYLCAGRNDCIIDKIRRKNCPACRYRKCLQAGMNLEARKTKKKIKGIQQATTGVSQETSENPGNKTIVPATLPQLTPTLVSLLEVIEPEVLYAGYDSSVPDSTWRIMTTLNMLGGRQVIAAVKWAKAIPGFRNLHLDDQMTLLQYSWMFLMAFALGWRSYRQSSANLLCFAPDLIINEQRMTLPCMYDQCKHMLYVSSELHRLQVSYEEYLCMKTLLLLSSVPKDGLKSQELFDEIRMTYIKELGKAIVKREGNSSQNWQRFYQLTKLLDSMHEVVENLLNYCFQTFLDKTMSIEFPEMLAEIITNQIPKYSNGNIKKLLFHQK

The target in assay [8] is Mitogen-activated protein kinase 10 (Mus musculus) (UniProt Q61831). The experiment in a line: JNK3 AlphaScreen Assay (AID 530; active = well fitted curve in either direction with a large enough effect, not every such curve was filed as active;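 also: kinase came from lysate of stimulated human HepG2 cells; signal reports phosphorylation of biotinylated GST-cJun 1-79 at Ser73 with 10 µM ATP; % is scaled to controls: 0 for no effect and ±100 for the full control effect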). The method in brief: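 Kinase buffer: 20 mM Tris-HCl pH 7.6, 10 mM MgCl2, 1 mM DTT, 0.1 mM Na3VO4, 0.01% Tween-20; ATP 10 uM. Substrate biotin-GST-cJun(1-79), enzyme from activated HepG2 lysates. Detection by Ser73 phospho-antibody AlphaScreen.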
On the technique in general: Bead proximity is the source of the signal in Alpha formats.

Assay [9] deals with 3',5'-cyclic-AMP phosphodiesterase 4B (Homo sapiens) (UniProt Q07343). The experiment in a line: qHTS Assay for Inhibitors of PDE-IV (AID 607; active = well fitted activation curve with a large enough effect in the main read-out, with a control signal flat, not every such curve was filed as active; also: % of control where 0% means no effect). The method in brief:
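ACTOne HEK293 cells carry a modified cAMP-gated CNG channel and express endogenous PDE4; plated 1000 cells/well, compounds up to 22.9 uM final. Membrane-potential dye fluorescence (ex 535/em 590) was read; parental cells received 10 uM forskolin + 100 uM RO 20-1724.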

Assay [10] has as its target DNA repair nuclease/redox regulator APEX1 (Homo sapiens) (UniProt P27695). The experiment in a line: qHTS Validation Assay for Inhibitors of the Human Apurinic/apyrimidinic Endonuclease 1 (APE1) (AID 1705;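 also: TAMRA fluorescence gain over two minutes as APE1 cuts a quenched THF abasic duplex; % is scaled to controls: 0 for no effect and ±100 for the full control effect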). Summed up: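 Activity read as rising fluorescence (598 nm emission, 525 nm excitation) from incision of a TAMRA/BHQ-2 duplex carrying a THF abasic site (50 nM). Compound and enzyme sat 15 min at RT before substrate start; signal change between first and third 60-s reads.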

Assay [11] can be described thus: Primary qHTS for small molecule stabilizers of the endoplasmic reticulum resident proteome: Secreted ER Calcium Modulated Protein (SERCaMP) assay (AID 1508630). Also: % is scaled to controls: 0 for no effect and ±100 for the full control effect. The method in brief:
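The SH-SY5Y reporter protocol was run at 3 concentrations up to 38.3 uM (primary) or 11 concentrations (follow-up): 16 h compound, 100 nM thapsigargin for 4 h, then extracellular luciferase luminescence.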

Assay [12] deals with Lysosomal acid glucosylceramidase (Homo sapiens) (UniProt P04062). The experiment in a line: Glucocerebrosidase-p2 (AID 348; in the data active = potency below about 10 µM; also: potency is read from the fitted curve at half-maximal effect). Conditions: purified GBA, blue fluorogenic substrate, 40 min. Summed up: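 Normal human glucocerebrosidase (0.2 nM) with blue fluorogenic substrate (80 uM final) in citrate/phosphate pH 5.9 with 10mM sodium taurocholate, 0.01% tween-20; 40 min RT, NaOH/glycine stop; fluorescence Ex 365/Em 440; AC50 from a titration from 0.6 nM upwards.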
Chain of Lysosomal acid glucosylceramidase (Homo sapiens) (P04062 whole entry, looked up): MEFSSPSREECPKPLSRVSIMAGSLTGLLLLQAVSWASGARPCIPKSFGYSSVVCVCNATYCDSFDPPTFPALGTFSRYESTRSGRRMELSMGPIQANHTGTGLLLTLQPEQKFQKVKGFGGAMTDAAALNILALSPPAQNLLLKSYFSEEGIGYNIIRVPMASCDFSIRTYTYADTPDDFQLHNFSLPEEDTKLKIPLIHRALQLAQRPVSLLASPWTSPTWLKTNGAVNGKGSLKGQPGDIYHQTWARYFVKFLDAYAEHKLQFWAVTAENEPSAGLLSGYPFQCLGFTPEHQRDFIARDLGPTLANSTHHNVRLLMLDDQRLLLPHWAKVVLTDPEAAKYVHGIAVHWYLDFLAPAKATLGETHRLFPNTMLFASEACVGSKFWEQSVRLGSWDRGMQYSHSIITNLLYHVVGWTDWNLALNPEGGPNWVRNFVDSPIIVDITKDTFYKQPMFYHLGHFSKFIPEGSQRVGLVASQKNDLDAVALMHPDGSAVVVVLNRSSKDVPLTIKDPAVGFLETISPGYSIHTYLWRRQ

Assay [13] is described as follows: Stat Signaling Pathway (AID 446; active = well fitted curve in either direction with a large enough effect, not every such curve was filed as active). Summed up:
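Compound effects on IL-6-induced STAT reporter activity were measured in ME-180 cells. After overnight culture, cells were co-treated with 40 pM IL-6 for 5 hrs before beta-lactamase substrate loading at room temperature.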

Where [14] appears, read: measured here: cell count channel max response.
Where [15] appears, read: measured here: lipid channel max response.

Chain of 3',5'-cyclic-AMP phosphodiesterase 4B (Homo sapiens) (Q07343 whole entry, looked up): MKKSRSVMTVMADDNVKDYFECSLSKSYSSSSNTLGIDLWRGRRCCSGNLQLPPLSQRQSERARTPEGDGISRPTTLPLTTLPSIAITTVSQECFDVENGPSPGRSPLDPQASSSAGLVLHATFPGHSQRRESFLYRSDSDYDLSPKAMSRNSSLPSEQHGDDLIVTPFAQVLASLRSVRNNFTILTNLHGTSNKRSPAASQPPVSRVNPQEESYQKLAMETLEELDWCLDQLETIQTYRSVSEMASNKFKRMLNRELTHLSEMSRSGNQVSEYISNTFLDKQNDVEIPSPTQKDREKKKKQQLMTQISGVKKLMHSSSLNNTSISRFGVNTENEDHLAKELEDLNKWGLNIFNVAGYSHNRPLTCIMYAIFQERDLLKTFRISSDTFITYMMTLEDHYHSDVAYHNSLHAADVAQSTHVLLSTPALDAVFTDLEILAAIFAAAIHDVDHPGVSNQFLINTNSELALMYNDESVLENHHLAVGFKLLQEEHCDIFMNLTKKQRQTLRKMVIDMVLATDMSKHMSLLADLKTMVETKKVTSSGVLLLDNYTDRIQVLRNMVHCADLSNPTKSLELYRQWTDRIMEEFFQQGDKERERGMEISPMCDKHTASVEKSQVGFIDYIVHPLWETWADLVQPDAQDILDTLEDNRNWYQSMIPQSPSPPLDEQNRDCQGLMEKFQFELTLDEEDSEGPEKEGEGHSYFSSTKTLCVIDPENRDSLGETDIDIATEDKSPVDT
Chain of Ubiquitin carboxyl-terminal hydrolase 1 (Homo sapiens) (O94782 whole entry, looked up): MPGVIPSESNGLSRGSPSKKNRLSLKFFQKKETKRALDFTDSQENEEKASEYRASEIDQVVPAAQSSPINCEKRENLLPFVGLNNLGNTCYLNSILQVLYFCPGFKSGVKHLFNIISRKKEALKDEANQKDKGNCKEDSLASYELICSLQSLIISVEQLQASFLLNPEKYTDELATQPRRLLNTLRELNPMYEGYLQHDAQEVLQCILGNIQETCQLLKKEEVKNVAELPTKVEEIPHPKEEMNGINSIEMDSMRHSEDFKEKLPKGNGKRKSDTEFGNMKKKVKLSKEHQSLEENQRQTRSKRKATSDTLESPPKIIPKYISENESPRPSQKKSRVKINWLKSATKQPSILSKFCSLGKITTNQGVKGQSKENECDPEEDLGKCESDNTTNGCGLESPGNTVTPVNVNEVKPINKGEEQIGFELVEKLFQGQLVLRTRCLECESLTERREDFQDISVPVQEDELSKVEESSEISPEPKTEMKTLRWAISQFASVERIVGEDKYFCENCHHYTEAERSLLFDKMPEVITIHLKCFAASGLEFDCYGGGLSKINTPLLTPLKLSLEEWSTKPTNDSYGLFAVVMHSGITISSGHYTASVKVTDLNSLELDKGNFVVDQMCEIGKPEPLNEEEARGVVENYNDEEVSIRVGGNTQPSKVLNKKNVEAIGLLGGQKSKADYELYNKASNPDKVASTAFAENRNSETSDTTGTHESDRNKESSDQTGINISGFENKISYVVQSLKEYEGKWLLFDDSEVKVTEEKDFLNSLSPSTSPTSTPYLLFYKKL
Chain of DNA repair nuclease/redox regulator APEX1 (Homo sapiens) (P27695 whole entry, looked up): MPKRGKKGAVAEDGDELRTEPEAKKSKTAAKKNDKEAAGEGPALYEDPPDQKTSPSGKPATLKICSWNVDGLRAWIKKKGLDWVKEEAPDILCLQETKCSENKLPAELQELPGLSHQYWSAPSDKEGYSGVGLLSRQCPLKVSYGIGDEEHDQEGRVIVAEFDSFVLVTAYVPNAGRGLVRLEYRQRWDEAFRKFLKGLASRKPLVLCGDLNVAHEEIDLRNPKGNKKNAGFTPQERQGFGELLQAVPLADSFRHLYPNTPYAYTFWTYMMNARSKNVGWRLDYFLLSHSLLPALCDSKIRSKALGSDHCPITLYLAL

For the compound `O=C1C=CC(=O)c2c(O)cccc21`, the Potency result in assay [1], in [2] and in assay [3] was “inactive” in each case. Also, in assay [4] (at 57.5 µM (top of the series)), the activity change, negative = inhibition is 10.3% (inactive). For the same compound, the figures for the max response in [4] (setting [14]) and in assay [4] (setting [15]) were -12.3% and -1.73%, respectively. Moreover, the Potency in assay [5] was 8.91 µM (active).
With `CN1C[C@H](C(=O)N[C@]2(C)O[C@]3(O)[C@H]4CCCN4C(=O)[C@H](Cc4ccccc4)N3C2=O)C[C@H]2c3cccc4[nH]cc(c34)C[C@@H]21`, the activity change, negative = inhibition in assay [4] (at 25.7 µM (top of the series)) was -4.57% (inactive). In addition, the values for the max response in assay [4] (setting [14]) and in [4] (setting [15]) were -15.1% and -19.9%, respectively.
Consider `COc1ccc2cc1Oc1ccc(cc1)C[C@H]1c3cc(c(OC)cc3CCN1C)Oc1c(OC)c(OC)cc3c1[C@@H](C2)N(C)CC3`, for which the activity change, negative = inhibition in assay [4] (at 25.7 µM (top of the series)) was -4.24% (inactive). Besides, the max response in assay [4] (setting [14]) is -9.67%; in assay [4] (setting [15]), -10.6%.
Take `CC(=O)OC1CC2C(C)(C)C(=O)C=C[C@]2(C)C2CC[C@]3(C)C(=CC(=O)OC3c3ccoc3)[C@]12C` (stereo partly drawn): the Potency result in assay [1], in [2] and in [3] was “inactive” throughout. Moreover, the activity change, negative = inhibition in assay [4] (at 57.5 µM (top of the series)) was -3.77% (inactive). Moreover, the max response in assay [4] (setting [14]) amounted to 5.48%; in assay [4] (setting [15]), 6.78%.
Turning to `NC(N)=N/N=C\c1c(Cl)cccc1Cl`, in [4] (at 57.5 µM (top of the series)), the activity change, negative = inhibition was 6.25% (inactive). For the same compound, the values for the max response in assay [4] (setting [14]) and in assay [4] (setting [15]) were 12.3% and 22.6%, respectively.
For `COc1cc2c(cc1-c1cc3cc4ccoc4cc3oc1=O)OCO2`, the Potency entry in assay [1], in assay [2] and in assay [3] was “inactive” throughout. Moreover, the activity change, negative = inhibition in assay [4] (at 57.5 µM (top of the series)) was 16.5% (inactive). Further, the max response in assay [4] (setting [14]) was found to be 6.63%; in [4] (setting [15]), 25.9%. For the same compound, the Potency in [5] is 50.1 µM (active).
Turning to `C[C@@H](C(=O)O)c1ccc(-c2ccccc2)c(F)c1`, in [4] (at 25.7 µM (top of the series)), the activity change, negative = inhibition is 2.45% (inactive). Moreover, the max response in assay [4] (setting [14]) is 2.3%; in [4] (setting [15]), 1.21%.
For `O=C(OC1CCN(CCCl)CC1)C(c1ccccc1)c1ccccc1`, the outcome in [6] and in assay [8] was inactive. In [7], the Potency was > 46 µM (inactive). The Potency result in assay [9], in [1] and in [10] was “inactive” each time. Also, the activity change, negative = inhibition in [4] (at 57.5 µM (top of the series)) is 0.755% (inactive). Also, the results for the max response in assay [4] (setting [14]) and in assay [4] (setting [15]) were -17.2% and -14.8%, respectively.
For `COc1cc2occc2c2oc(=O)ccc12`, the Potency entry in [1], in [2] and in assay [3] was “inactive” in each case. The result in assay [11] was inactive.
`C[C@H](CCC(=O)O)[C@H]1CC[C@@H]2[C@H]3CC[C@H]4C[C@@H](O)CC[C@@]4(C)[C@H]3CC[C@]21C`: in [4] (at 25.7 µM (top of the series)), the activity change, negative = inhibition is 2.39% (inactive). Further, the max response in [4] (setting [14]) is -11.2%; in assay [4] (setting [15]), -8.48%.
In the case of `O=C(Oc1ccccc1)N1CCC2(CCN(Cc3ccncc3)CC2)CC1`, the figures for the Potency in assay [12] and in assay [7] were > 11.4 µM (inactive) and > 46 µM (inactive), respectively. The result in [6], in assay [13], in [8] and in assay [11] was inactive. Also, the Potency entry in [9] and in assay [1] was “inactive” throughout.
Consider `CN1C[C@H](C(=O)N[C@@]2(C)O[C@@]3(O)C4CCCN4C(=O)C(Cc4ccccc4)N3C2=O)C[C@H]2c3cccc4[nH]cc(c34)C[C@H]21` (stereo partly drawn), for which the activity change, negative = inhibition in assay [4] (at 57.5 µM (top of the series)) is 12.3% (inactive). For the same compound, the max response in assay [4] (setting [14]) turned out to be 8.55%; in assay [4] (setting [15]), 25.1%.
For the compound `COc1ccc2cc1Oc1ccc(cc1)CC1c3cc(c(OC)cc3CCN1C)Oc1c(OC)c(OC)cc3c1C(C2)N(C)CC3` (stereo not drawn), the activity change, negative = inhibition in assay [4] (at 57.5 µM (top of the series)) is 6.58% (inactive). Further, the max response in assay [4] (setting [14]) was -1.03%; in [4] (setting [15]) it was 6.79%.
As for `COc1cc2c(cc1O)CC1c3c(cc(O)c(OC)c3-2)CCN1C` (stereo not drawn), the Potency entry in [1], in assay [2] and in assay [3] was “inactive” in each case. Moreover, the activity change, negative = inhibition in assay [4] (at 57.5 µM (top of the series)) was 9.81% (inactive). The results for the max response in [4] (setting [14]) and in assay [4] (setting [15]) were 24.1% and 38.2%, respectively.
